Most compounds without a hit are left out; they make up all but 22% or so of the library.
Shiga inhibitor: A qHTS for Small Molecule Inhibitors of Shiga Toxin | Vero cells, Shiga toxin protein synthesis inhibition reporter | 9.2% of 290,000 active | AID 2315, 2010 | inhibition, % at 38.7 µM; in the data active = inhibition mostly above about 28%, no sharp cut-off; inactive = mostly below about 43%
Pf growth 96h: Primary qHTS for delayed death inhibitors of the malarial parasite plastid, 96 hour incubation. P. falciparum luciferase reporter growth, 96 h. Potency, µM (highest dose often 28.7 µM), hits mostly inhibitors. 6.9% of 320,000 active
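P. falciparum expressing integrated firefly luciferase grown in erythrocytes (2% hematocrit, 0.05% parasitemia final) with compounds for 96 hours at 37 C, 5% CO2. Growth inhibition read as loss of luminescence after adding luciferase detection reagent.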
Pf growth 48h: Primary qHTS for delayed death inhibitors of the malarial parasite plastid, 48 hour incubation | P. falciparum luciferase growth in erythrocytes, 48 h | Potency, µM (highest dose often 28.7 µM), most hits filed as inhibitors | 5.9% of 310,000 active
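Compounds are pin-transferred into medium, infected erythrocytes (2% hematocrit, 0.1% parasitemia final) are added, and plates sit one parasite generation at 37 C in 5% CO2. Detection reagent is then added and luminescence measured.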
CHX counter: Cycloheximide Counterscreen for Small Molecule Inhibitors of Shiga Toxin | cell reporter, cycloheximide protein synthesis inhibition counterscreen | max response, % | 12% of 300,000 active | AID 2314, 2010; in the data active = max response mostly above about 13%, no sharp cut-off; inactive = mostly below about 14%; note: read at 38.3 µM for the half of the compounds with a filed dose
LmPK inh: qHTS Assay for Inhibitors of Leishmania Mexicana Pyruvate Kinase (LmPK); Q27686; 0.37% of 290,000 active; Potency, µM (titrated, usually from 57.5 µM), most hits filed as inhibitors; purified LmPK, Kinase-Glo ATP luminescence, 1 h
Target sequence (Q27686 whole entry, looked up): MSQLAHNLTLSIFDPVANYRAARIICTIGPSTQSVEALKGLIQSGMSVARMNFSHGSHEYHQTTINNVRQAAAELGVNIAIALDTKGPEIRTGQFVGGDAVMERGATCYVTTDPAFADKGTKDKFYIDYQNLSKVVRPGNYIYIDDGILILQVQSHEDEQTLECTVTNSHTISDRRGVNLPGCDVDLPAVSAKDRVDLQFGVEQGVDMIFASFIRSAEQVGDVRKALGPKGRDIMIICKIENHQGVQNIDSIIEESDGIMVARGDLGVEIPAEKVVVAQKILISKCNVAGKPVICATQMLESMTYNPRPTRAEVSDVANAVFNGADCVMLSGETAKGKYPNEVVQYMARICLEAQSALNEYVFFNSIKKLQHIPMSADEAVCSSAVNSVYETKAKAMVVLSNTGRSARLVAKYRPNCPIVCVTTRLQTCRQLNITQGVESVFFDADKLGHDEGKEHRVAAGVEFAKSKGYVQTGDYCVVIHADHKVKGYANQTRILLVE
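In 50 mM imidazole pH 7.2 with 7 mM MgCl2, LmPK (0.1 nM) turned over PEP (0.5 mM) and ADP (0.1 mM) for 1 h at room temperature. Luciferase read-out of ATP.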
A number is an active result; [ ] = another dose, or the depositor's remark. Unless noted, calls come from the whole dose curve; as a rule, active = well fitted inhibition curve with a large enough effect; inconclusive = small, poorly fitted or top-dose-only effect, or another doubt; inactive = no such curve, though single readings can be large or run the other way.

`CCOC(=O)c1sc(Nc2nc3cc4c(cc3s2)OCO4)cc1C` gave Shiga inhibitor 82, Pf growth 96h 9.3µM, Pf growth 48h 8.3µM, CHX counter 43 and LmPK inh inactive.
Screening CCO[C@@H]1OC(C(=O)N2CCN(Cc3ccc4c(c3)OCO4)CC2)=C[C@H](c2ccc(Br)cc2)[C@H]1CCCO returned Shiga inhibitor inactive, Pf growth 96h 4.15µM, Pf growth 48h 1.31µM, CHX counter inactive and LmPK inh inactive.
CNC(=S)N/N=C/c1ccc(OCC(=O)Nc2c(C)cc(C)cc2C)c(OC)c1 was read as Shiga inhibitor inactive, Pf growth 96h inconclusive, Pf growth 48h 13µM, CHX counter inactive and LmPK inh inactive.
`O=C(N/N=C/c1sc(N2CCOCC2)nc1-c1ccccc1)c1ccccc1O` gave Shiga inhibitor inactive, Pf growth 96h 1.9µM, Pf growth 48h 5.2µM, CHX counter inactive and LmPK inh inactive.
CCCSc1nsc(NC(=O)CC)n1 was read as Shiga inhibitor 72, Pf growth 96h 8.3µM, Pf growth 48h inactive, CHX counter 38 and LmPK inh inconclusive.
Screening S=C(c1ccc(-c2cccc(Cl)c2)o1)N1CCOCC1 returned Shiga inhibitor 188, Pf growth 96h inactive, Pf growth 48h inactive, CHX counter 43 and LmPK inh inactive.
COc1cc2[nH]c(=S)n(Cc3ccc(C)cc3)c(=O)c2cc1OC was read as Shiga inhibitor inactive, Pf growth 96h 10µM, Pf growth 48h inactive, CHX counter inactive and LmPK inh inactive.
Screening CCCCNc1nc2c(c(=O)n(C)c(=O)n2C)n1CCC returned Shiga inhibitor inactive, Pf growth 96h inactive, Pf growth 48h inactive, CHX counter inactive and LmPK inh inactive.
For Cc1ccc(C)c(S(=O)(=O)N2CCN(C(=O)c3cccn3C)CC2)c1 the results were Pf growth 96h inactive and Pf growth 48h inactive.
`CCOc1c(/C=C(\C#N)C(N)=O)c2ccccc2n1CC` gave Shiga inhibitor inactive, Pf growth 96h 13µM, Pf growth 48h inactive, CHX counter inactive and LmPK inh inactive.
CCOc1ccc(NC(=O)CCCNC(=O)Cn2cnc3sc(C)c(C)c3c2=O)cc1 was read as Shiga inhibitor inactive, Pf growth 96h inactive, Pf growth 48h inactive, CHX counter inactive and LmPK inh inactive.
`CC(C)(C)C(=O)Cn1ncc(N2CCOCC2)c(Cl)c1=O` gave Shiga inhibitor 32.4, Pf growth 96h inactive, CHX counter 17.2 and LmPK inh inactive.
`CC(C)(CNC(=O)c1ccc(-c2ccccc2Cl)o1)N1CCOCC1` gave Pf growth 96h inactive and Pf growth 48h inactive.
For Cc1c(C)n(Cc2ccccc2)c2ncnc(NCCCN(C)C)c12 the results were Shiga inhibitor inactive, Pf growth 96h inactive, Pf growth 48h inactive, CHX counter inactive and LmPK inh inactive.
`COc1ccc(C2=NOC(CNC(N)=S)C2)cc1` (stereo not drawn) gave Shiga inhibitor 57, Pf growth 96h 2.6µM, Pf growth 48h inactive, CHX counter 36 and LmPK inh inactive.
For N/C(=N\OC(=O)/C=C/c1ccc(Br)cc1)c1ccccn1 the results were Shiga inhibitor 68, Pf growth 96h inactive, Pf growth 48h inactive, CHX counter 81 and LmPK inh inactive.
`COc1ccc(N=C2NC(=O)/C(=C/C=C/c3ccccc3)S2)cc1` gave Shiga inhibitor inactive, Pf growth 96h 6.6µM, Pf growth 48h 7.4µM, CHX counter inactive and LmPK inh inactive.
Screening O=C1CC(=O)N2N=C(c3ccc([N+](=O)[O-])cc3)SC2=N1 returned Shiga inhibitor inactive, Pf growth 96h inactive, Pf growth 48h inconclusive, CHX counter inactive and LmPK inh inactive.
Screening COc1ccc(CN2CCC(=O)N([C@H](CO)Cc3ccccc3)CC2)cc1OC returned Shiga inhibitor inactive, Pf growth 96h inactive, Pf growth 48h inconclusive, CHX counter inactive and LmPK inh inactive.
Screening O=C(O)CCc1c(C(=O)O)[nH]c2cc(Cl)cc(Cl)c12 returned Shiga inhibitor inactive and CHX counter inactive.
Cc1c(CC(=O)N2CCC(C(=O)O)CC2)c(=O)oc2cc3c(cc12)CCC1(CCCCC1)O3 was read as Shiga inhibitor inactive, Pf growth 96h inactive, Pf growth 48h inconclusive, CHX counter inactive and LmPK inh inactive.
`CSCC[C@H](NC(=O)[C@H](CC(C)C)NC(=O)CNC(=O)[C@H](Cc1ccccc1)N(C)C(=O)[C@H](Cc1ccccc1)NC(=O)[C@H](CC(=O)O)NC(=O)[C@@H](N)CC(=O)O)C(N)=O` gave Shiga inhibitor inactive and CHX counter inactive.
Screening OC12CCCCC1C(c1ccc3c(c1)OCO3)N(Cc1cccc(F)c1)CC2 (stereo not drawn) returned Shiga inhibitor inactive, Pf growth 96h inactive, Pf growth 48h inactive, CHX counter inactive and LmPK inh inactive.
Screening Cc1ccccc1C(=O)NNC(=O)Nc1ccccc1 returned Shiga inhibitor inactive, Pf growth 96h inactive, Pf growth 48h inactive, CHX counter inactive and LmPK inh inactive.
Cc1ccc(-c2nc3ccccc3[nH]2)s1 was read as Shiga inhibitor 63.9, Pf growth 96h inactive, Pf growth 48h inactive, CHX counter 52.5 and LmPK inh 15.8µM.
CN(C)S(=O)(=O)N1CCC(Oc2ccc(C(=O)NC3CCCCC3)cc2)CC1 was read as Shiga inhibitor inactive, Pf growth 96h 13µM, Pf growth 48h inconclusive, CHX counter inactive and LmPK inh inactive.
`CCCCC1CCC(C(=O)OC(C)C(=O)Nc2ccc(NC(C)=O)cc2)CC1` (stereo not drawn) gave Shiga inhibitor inactive, Pf growth 96h inactive, Pf growth 48h inconclusive, CHX counter inactive and LmPK inh inactive.
COc1ccc(-n2nc([N+](=O)[O-])c(=NCc3ccc4c(c3)OCO4)n2O)cc1 was read as Shiga inhibitor 64.6, Pf growth 96h 7.38µM, Pf growth 48h inactive, CHX counter 55.1 and LmPK inh inactive.
Screening CCOC(=O)C1CN(S(=O)(=O)c2cc(OC)ccc2OC)C1 returned Shiga inhibitor inactive, Pf growth 96h inactive, Pf growth 48h inactive, CHX counter inactive and LmPK inh inactive.
For Cc1ccc(C(=O)C(NC(=O)c2ccco2)Nc2sc3c(c2C(N)=O)CCCC3)cc1 (stereo not drawn) the results were Shiga inhibitor active, Pf growth 96h inactive, Pf growth 48h inconclusive, CHX counter 13 and LmPK inh inactive.
For CCN(CC)S(=O)(=O)c1cc(Cl)ccc1OC the results were Shiga inhibitor inactive, Pf growth 96h inactive, Pf growth 48h inactive[5.75 µM], CHX counter inactive and LmPK inh inactive.
For CC(=O)c1ccccc1OCCCCN1CCCCC1 the results were Shiga inhibitor inactive, Pf growth 96h inconclusive, Pf growth 48h inactive, CHX counter inactive and LmPK inh inactive.
